PERK inhibitor = blocks human PERK kinase. inhibition, % at 5.6 µM. CHO PERK-DD fusion, SEAP luminescence translation reporter. 220,000 compounds, 0.17% hits;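 active means inhibition above the mean inhibition of all tested compounds plus 3 SD, set separately per screening campaign, cut at about 2.9% in these data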;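 further: PERK kinase domain activated by AP20187 dimerizer at 100 nM; 0% = DMSO with dimerizer and 100% = rapamycin at 8.4 µM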
eIF4E-4G inh = inhibitors of eIF4E and eIF4G interaction in translation initiation. 220,000 compounds, 0.37% hits. inhibition, % at 21.7 µM. TR-FRET eIF4E-eIF4GI(517-606) binding, 2 h;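 active means inhibition above about 30%, limit read from the data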;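 further: 0% = full FRET control wells and 100% = background wells lacking eIF4GI fragment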
Target sequence (P63073 whole entry, looked up, the tested form may be a part): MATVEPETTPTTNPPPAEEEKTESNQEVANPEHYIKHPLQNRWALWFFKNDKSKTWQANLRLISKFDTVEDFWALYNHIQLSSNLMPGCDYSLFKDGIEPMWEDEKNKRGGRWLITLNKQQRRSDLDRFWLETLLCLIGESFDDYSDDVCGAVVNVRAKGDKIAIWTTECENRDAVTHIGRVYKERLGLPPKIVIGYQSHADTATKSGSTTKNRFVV
Target sequence (Q04637 whole entry, looked up, the tested form may be a part): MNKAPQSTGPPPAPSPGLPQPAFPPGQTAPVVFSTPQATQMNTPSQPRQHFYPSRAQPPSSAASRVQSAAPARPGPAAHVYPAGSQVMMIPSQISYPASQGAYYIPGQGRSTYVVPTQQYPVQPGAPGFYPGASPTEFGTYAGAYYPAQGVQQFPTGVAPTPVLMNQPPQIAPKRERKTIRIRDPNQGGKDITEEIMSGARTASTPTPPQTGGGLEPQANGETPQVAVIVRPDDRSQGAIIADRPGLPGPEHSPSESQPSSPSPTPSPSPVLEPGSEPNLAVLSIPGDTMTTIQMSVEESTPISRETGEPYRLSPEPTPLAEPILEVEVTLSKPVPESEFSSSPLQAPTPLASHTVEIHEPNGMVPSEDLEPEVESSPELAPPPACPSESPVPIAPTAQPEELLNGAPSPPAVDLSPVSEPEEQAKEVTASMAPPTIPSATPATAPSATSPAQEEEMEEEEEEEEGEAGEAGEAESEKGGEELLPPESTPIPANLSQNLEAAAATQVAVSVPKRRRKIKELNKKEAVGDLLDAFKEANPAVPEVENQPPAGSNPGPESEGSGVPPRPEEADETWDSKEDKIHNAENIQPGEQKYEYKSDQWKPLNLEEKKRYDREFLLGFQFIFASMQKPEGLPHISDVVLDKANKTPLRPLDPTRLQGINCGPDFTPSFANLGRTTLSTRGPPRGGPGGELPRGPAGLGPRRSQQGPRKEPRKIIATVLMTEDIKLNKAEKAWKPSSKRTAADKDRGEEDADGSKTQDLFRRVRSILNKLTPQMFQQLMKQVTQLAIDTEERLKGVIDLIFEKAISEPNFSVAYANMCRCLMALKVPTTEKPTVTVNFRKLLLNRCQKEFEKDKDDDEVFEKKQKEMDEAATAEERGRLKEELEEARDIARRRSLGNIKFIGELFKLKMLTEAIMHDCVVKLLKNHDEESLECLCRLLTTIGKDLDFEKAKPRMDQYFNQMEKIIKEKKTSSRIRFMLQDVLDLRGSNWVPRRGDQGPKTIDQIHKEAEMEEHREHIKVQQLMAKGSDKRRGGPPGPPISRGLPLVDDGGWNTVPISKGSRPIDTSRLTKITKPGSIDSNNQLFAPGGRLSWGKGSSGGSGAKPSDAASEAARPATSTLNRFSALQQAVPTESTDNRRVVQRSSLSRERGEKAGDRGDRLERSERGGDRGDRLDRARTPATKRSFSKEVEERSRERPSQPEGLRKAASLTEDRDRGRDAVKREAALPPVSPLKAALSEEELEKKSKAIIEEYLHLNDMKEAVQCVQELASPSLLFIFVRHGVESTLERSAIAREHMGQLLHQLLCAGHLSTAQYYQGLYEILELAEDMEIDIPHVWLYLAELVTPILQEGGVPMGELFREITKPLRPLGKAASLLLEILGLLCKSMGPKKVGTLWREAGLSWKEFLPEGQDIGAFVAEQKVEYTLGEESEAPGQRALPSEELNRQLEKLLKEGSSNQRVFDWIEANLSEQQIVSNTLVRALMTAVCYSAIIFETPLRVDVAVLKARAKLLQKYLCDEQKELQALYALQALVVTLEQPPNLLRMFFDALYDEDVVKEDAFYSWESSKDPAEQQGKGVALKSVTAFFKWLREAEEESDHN
PGE2 EP2 inh = blocks the human prostaglandin E2 receptor EP2 | 260,000 compounds, 0.52% hits | C6 glioma cells expressing human EP2, cAMP TR-FRET; cells stimulated with saturating PGE2 | P43116 | inhibition, % at 25 µM;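 active means percent inhibition above 40 after rounding to a whole number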;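 further: rat C6 glioma host cells with rolipram phosphodiesterase inhibitor present; the protocol text gives 20 µM as final concentration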
EP2 modulator = modulators of human EP2 prostaglandin E2 receptor; induction, % at 25 µM; 260,000 compounds, 0.83% hits; AID 940; EP2-expressing cells, cAMP HTRF FRET, PGE2 co-stimulation; P43116;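 active means compounds whose cAMP rise, as percent of the full-agonist control response, exceeds 60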;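 further: rat C6 glioma line stably carrying human EP2 under a CMV promoter; the protocol text gives 20 µM as final concentration; 100% = response of wells given 1 µM PGE2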
The depositor's hits bear a star; . = not tested or not shown; ! = not active in a repeat; [ ] = remark or other dose. In the library only some 1.8% were active in any assay of this set; here they are far more common.

SMILES | PERK inhibitor | eIF4E-4G inh | PGE2 EP2 inh | EP2 modulator
O=C(COc1ccc2nsnc2c1)NCc1nc(-c2ccccc2)no1 | . | . | 50* | -51
Cc1ccc(CNC(=O)CSc2nc(-c3ccco3)cc(C(F)(F)F)n2)cc1 | . | . | 13 | -80
Nc1ncnc2c1C1(CCCCC1)Cc1ccccc1-2 | 0 | -1 | 9 | 80*!
CCc1nn(Cn2nnc3ccccc32)c(=O)c2cc3oc(C)cc3n12 | . | . | 4 | -40
O=C1CCCC2=C1C(c1ccc(Br)cc1)c1c([nH]c(=S)[nH]c1=O)N2 (centres undefined) | 2 | 59* | 10 | 22
NC(=O)CSc1nc2ccc(NC(=O)c3ccccc3C(=O)O)cc2s1 | . | . | 16 | -27
COc1ccc(OC)c(NC(=O)CSc2nnnn2-c2ccc(C)c(C)c2)c1 | . | . | 3 | -111
COc1cc2c(cc1OC)-c1cc(NCc3ccccn3)nc(=O)n1CC2 | 1 | 88* | 17 | 36
CCc1ccc(NC(=O)N(Cc2ccco2)C(C)c2cccs2)cc1 (centres undefined) | -1 | 5 | 8 | -3
CC(=O)c1ccc(NC(=O)c2ccc3nc(-c4ccco4)c(-c4ccco4)nc3c2)cc1 | 0 | 47*[fluorescence artefact?] | 27 | -17
C=CCn1c2cc(C)oc2c2cnn(CC(=O)N(C)C)c(=O)c21 | . | . | 9 | -27
CCC(c1nnnn1C1CCCCC1)N(Cc1cc2cc(C)ccc2[nH]c1=O)C1CCCC1 (centres undefined) | . | . | 12 | 28
Cc1ccccc1-c1nnc(SCC(=O)O)n1C | . | . | 9 | -11
Cc1c(OC(=O)c2ccc([N+](=O)[O-])cc2)c2c(c[n+]1C)COC(C)(C)OC2 | 1 | 41*[fluorescence artefact?] | 1 | 2
Cc1oc(C(C)(C)C)cc1C(N)=O | 3.0* | 1 | 13 | -3
Cc1cccc(-c2nnc3n2N=C(c2ccccc2)CS3)c1 | -1 | 7 | 5 | 63*
CCn1c(SCC(=O)Nc2ccccc2OC)nc2ccccc2c1=O | -1 | 69*[fluorescence artefact?] | 6 | -54
CCc1ccc2[nH]c(=O)c(C(c3nnnn3Cc3ccccc3)N3CCCc4ccccc43)cc2c1 (centres undefined) | . | . | 15 | 66*
CCNC(=O)C1=C(O)c2sccc2N(C)S1(=O)=O | 0 | 37* | 6 | 28
S=C1N(c2ccccc2)CN(CCN2CCOCC2)CN1c1ccccc1 | 1 | 39* | 14 | 6
Cc1cc2cc3c(cc2nc1SCC(=O)c1ccccc1)OCO3 | . | . | 13 | 70*
CCN1CCCC1CN(Cc1cccnc1)Cc1ccnn1C1CCCCO1 (centres undefined) | . | . | 7 | -26
Nc1nc(N)c(-c2cccc(C(F)(F)F)c2)c(Cc2cccc(C(F)(F)F)c2)n1 | . | . | 62* | -44
CCOC(=O)Cn1cnc2sc(C)c(-c3ccc(C)c(C)c3)c2c1=O | . | . | 14 | 39
O=c1c2ccccc2c(-c2ccccc2)nn1-c1ccccc1 | 1 | -6 | 2 | 19
SMILES | PERK inhibitor | eIF4E-4G inh | PGE2 EP2 inh | EP2 modulator
COc1cccc(NC(=O)CSc2nnc(COc3ccc(C)cc3)n2C)c1 | . | . | 24 | -88
COc1ccc(-c2ccnc(SCC(=O)Nc3nc(C)cs3)n2)cc1 | . | . | 10 | -14
COCC(=O)N(Cc1cc2cc(C)ccc2[nH]c1=O)c1cc(C)ccc1C | . | . | 14 | 6
CC(C)NC[C@@H](O)c1ccc(O)c(O)c1 | 1 | 1 | 9 | 80*
C/C(CCc1oc2ccc(Br)cc2c1-c1ccc(C)o1)=N/O | 0 | 0 | 13 | 63*
N#C/C(=C\c1ccc(OC(=O)c2ccc(Cl)s2)cc1)c1nc2ccccc2[nH]1 | 0 | 23 | 5 | -6
Cc1nc(NC(=O)c2ccccc2)sc1-c1csc(Nc2ccc(C(=O)O)cc2)n1 | 1 | 35* | 12 | -8
CCc1cccc(C)c1NC(=O)Nc1ccc2c(c1)OCO2 | 3.5* | -1 | 8 | -9
CN(c1ccc(O)cc1)c1nc(-c2ccccn2)cs1 | . | . | 14 | -99
CCN(CC)c1nc(C)nc2c1sc(=S)n2C | 1 | 2 | 8 | 58
Cc1ccc(S(=O)(=O)N2CCN(CC(=O)N/N=C\C(Cl)=C\c3ccccc3)CC2)cc1 | 0 | -2 | 2 | -18
CCc1nnc(NC(=O)CSc2nnc(C(C)C)n2CCOC)s1 | . | . | 9 | 17
COc1ccc(C2=CC(=O)N(Nc3ccccc3)C2=O)cc1 | 1 | 3 | 18 | -82
O=C(Nc1ccc(Cl)cc1)c1sccc1-n1cccc1 | 0 | 0 | -1 | 63*
O=C(CCCSc1nc(-c2ccco2)cc(C(F)(F)F)n1)NCCc1ccccc1 | . | . | 11 | -146
CCc1ccc2nc(SCC(=O)NCC3CCCO3)c(C#N)cc2c1 (centres undefined) | 0 | 2 | 6 | -26
CCOC(=O)c1cc2sccc2n1Cc1cccc(F)c1 | . | . | 9 | 85*
Cc1cc(C)c2[nH]c(=O)c(C(c3nnnn3C3CCCC3)N3CCN(Cc4ccco4)CC3)cc2c1 (centres undefined) | . | . | 18 | -3

Compound activity (PubChem BioAssay)
